The list is not random: actives were taken first. Their share in the collection is about 0.9%.
PPARg SRC3 recr: PPARgamma agonists recruiting SRC-3 coactivator, primary screen, biochemical | 200,000 compounds, 0.26% hits | activation, % at 8 µM | AID 731, 2007 | biochemical PPARgamma/SRC-3 coactivator recruitment assay; in the data active = activation above about 23%
Target sequence (P37231 whole entry, looked up): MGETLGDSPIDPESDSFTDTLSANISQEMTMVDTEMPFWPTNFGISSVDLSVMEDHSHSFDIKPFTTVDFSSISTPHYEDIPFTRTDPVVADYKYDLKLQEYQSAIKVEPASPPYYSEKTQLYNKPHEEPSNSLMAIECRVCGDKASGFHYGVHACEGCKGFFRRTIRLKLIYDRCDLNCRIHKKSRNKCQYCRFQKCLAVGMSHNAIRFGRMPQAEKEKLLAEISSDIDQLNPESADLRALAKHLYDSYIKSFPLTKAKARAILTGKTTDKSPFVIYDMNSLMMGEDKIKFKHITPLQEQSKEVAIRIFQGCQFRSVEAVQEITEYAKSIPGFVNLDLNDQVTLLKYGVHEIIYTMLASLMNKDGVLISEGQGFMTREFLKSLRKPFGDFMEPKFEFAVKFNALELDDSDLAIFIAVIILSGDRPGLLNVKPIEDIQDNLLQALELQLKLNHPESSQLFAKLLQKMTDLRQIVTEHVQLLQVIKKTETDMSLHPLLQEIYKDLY
SRC1 TRFRET art: TR-FRET detection interference compounds, primary screen, artefact control for PPARgamma SRC-1 recruitment agonists, biochemical, TR-FRET emission ratio; TR-FRET detection artefact counter-screen; stronger effect = higher value; AID 1051, 2008; 99,000 compounds, 0.34% hits; TR-FRET ratio at 8 µM; in the data active = TR-FRET ratio above about 2300
PPARg SRC1 recr: PPARgamma agonists recruiting SRC-1 coactivator, primary screen, biochemical; Peroxisome proliferator-activated receptor gamma (Homo sapiens), P37231; activation, % at 8 µM; 200,000 compounds, 0.41% hits; PPARgamma-SRC-1 coactivator recruitment biochemical assay; in the data active = activation above about 19%
SRC3 TRFRET art: TR-FRET detection interference compounds, artefact control for PPARgamma SRC-3 recruitment agonists, biochemical, TR-FRET ratio | TR-FRET artefact counter-screen, PPARgamma/SRC-3 format; stronger effect = higher value | TR-FRET ratio at 8 µM | 99,000 compounds, 0.39% hits
SRC2 TRFRET art: TR-FRET signal artefacts, primary screen, artefact control for PPARgamma SRC-2 agonist project, biochemical; 200,000 compounds, 0.4% hits; TR-FRET ratio at 8 µM; TR-FRET artefact counter-screen; stronger effect = higher value; AID 1049, 2008
PPARg SRC-2 ag: agonists of PPARg-SRC-2 recruitment, primary screen, biochemical, HTS; 200,000 compounds, 0.34% hits; Peroxisome proliferator-activated receptor gamma (Homo sapiens), P37231; PPARgamma LBD-SRC-2 recruitment; activation, % at 8 µM; in the data active = activation above about 22%
A number is an active result; – = inactive; · = not tested or not shown. Rule as the data show it, unless noted: active = TR-FRET ratio above about 2000; inactive = the rest.

SMILES | PPARg SRC3 recr | SRC1 TRFRET art | PPARg SRC1 recr | SRC3 TRFRET art | SRC2 TRFRET art | PPARg SRC-2 ag
Fc1ccc(C2CC(c3cccs3)=NN2C(=S)Nc2ccccc2)cc1 (stereo unspecified) | – | 2336 | – | – | – | –
CCOc1cccc2cc(C(=O)Nc3cc(C)on3)c(=O)oc12 | – | · | 37.8 | · | – | –
COc1ccc(C2CC(c3ccccc3)=NN2C(=S)Nc2ccccc2)cc1 (stereo unspecified) | – | – | – | 2233 | 2014 | –
O=C1NC(c2cccc([N+](=O)[O-])c2)Oc2ccccc21 (stereo unspecified) | – | – | – | – | – | –
CCOC(=O)c1cnc2c(C)c(Cl)ccc2c1N1CCOCC1 | 40 | · | – | · | – | –
O=C(c1ccccc1)c1nn(-c2ccccc2)c2nnc(Cc3ccccc3)c(=O)n12 | – | · | – | · | 2100 | –
Cc1cc(-c2n[nH]c(=S)n2-c2ccccc2)nn1C | – | – | – | – | – | –
Cc1c(NS(=O)(=O)c2ccc3c(c2)OCCO3)cccc1-c1nc2cccnc2s1 | – | · | – | · | 1991 | –
CCCn1cnc2cc(NC(=O)c3cccs3)ccc21 | – | – | – | – | – | –
Cc1nc(SCC(=O)c2ccc(Cl)s2)c2oc3ccccc3c2n1 | – | · | 19 | · | – | –
Nc1ccc(-c2cn3cccnc3n2)cc1 | – | – | – | 2118 | – | –
COc1ccc(C(=O)c2c[nH]c(C(=O)N=CN(C)C)c2)cc1 | – | – | – | – | – | –
Cc1ccccc1NC(=S)N(Cc1cccnc1)Cc1ccccc1Cl | – | – | – | – | – | –
CCOC(=O)Cc1ccc2sc(-c3ccccc3)nc2c1 | – | – | – | – | – | –
Cc1cccc(N(CC(=O)N2CCOCC2)S(C)(=O)=O)c1C | – | · | – | · | – | –
COc1ccc(-c2cn3cccnc3n2)cc1Br | – | – | – | – | – | –
Cc1cc(C)c(C#N)c(SCc2cc3c(cc2Cl)OCO3)n1 | – | · | – | · | 2388 | 56
Cc1[nH]c2ccccc2c1/C=N/Nc1ccccn1 | – | – | – | – | 2002 | –
N#Cc1ccccc1Sc1ccccc1C(=O)OCc1nnc(-c2ccccc2)o1 | – | · | – | · | 2002 | –
COc1cc(NC(=O)c2ccc(Cl)cc2Cl)ccc1-c1cc2ccccc2oc1=O | – | · | – | · | 2335 | –
Cc1cc(/C=C2/C(=O)N(C)C(=S)N2C)c(C)n1C1CC1 | – | – | – | – | – | 22
CC(C)(O)C#Cc1ccc(CN2CCN(C3CCCCC3)C(CCO)C2)cc1 (stereo unspecified) | – | 2568 | 24 | – | – | –
CC1(CCC#N)N=C(SCCC#N)N(c2ccccc2)C1=O (stereo unspecified) | – | · | – | · | 1990 | –
COc1ccc(CN(C)Cc2cc(=O)n3ccsc3n2)c(OC)c1OC | – | – | – | – | – | –
Cc1ccc(C2CCN(C(=S)NC(C)C)C2)cc1 (stereo unspecified) | – | – | – | – | – | –
SMILES | PPARg SRC3 recr | SRC1 TRFRET art | PPARg SRC1 recr | SRC3 TRFRET art | SRC2 TRFRET art | PPARg SRC-2 ag
Cc1ccc(N=Nc2c(N)n(-c3ccccc3)[nH]c2=O)cc1 | 25.8 | · | – | · | – | –
CCOc1cccc2cc(C(=O)Nc3ccccc3-c3ccccc3)c(=O)oc12 | – | – | – | – | – | –
Cc1ccc(S(=O)(=O)NCCn2c(C)cc3ccccc32)cc1 | – | · | – | · | 2803 | –
COc1ccc(OCC(=O)NC(=S)Nc2ccc3c4c(cccc24)CC3)cc1 | – | – | – | 2132 | – | –
C=CCNc1cnn(-c2ccc(C)cc2)c(=O)c1Sc1ccc(C)cc1 | – | – | – | – | – | –
Cc1cc(C)c(S(=O)(=O)Nc2ccc3[nH]c(=O)[nH]c3c2)c(C)c1 | – | – | 22 | – | – | –
O=S(=O)(NC(=NCc1ccccc1)c1ccc(F)cc1)c1ccc(Cl)cc1 | – | – | – | – | – | –
CCC(=O)c1ccc(OCCn2cnc3ccccc32)cc1 | – | – | – | – | – | –
O=c1c(-c2n[nH]c(=S)n2-c2ccccc2)cccn1Cc1cccc(Cl)c1 | – | – | – | – | 1986 | –
COc1ccc(-n2c(=S)[nH]c3c(sc(=S)n3-c3ccccc3)c2=O)c(OC)c1 | – | – | – | – | – | –
Cc1cc(=O)[nH]c2c1c(C)nn2C1CCCCC1 | – | · | – | · | – | –
Cc1nc(N)sc1C(=O)Nc1ccccc1 | – | · | – | · | – | –
COc1nccnc1NS(=O)(=O)c1ccc(NC(=O)c2cccc(C)c2)cc1 | – | – | – | – | – | –
CCN(CC)S(=O)(=O)c1ccc(NC(=O)c2cc(-c3cccs3)nc3ccccc23)cc1 | – | – | – | – | – | –
Cc1c(O)c(CN2CCCC2)cc2c1oc(=O)c1ccccc12 | – | · | – | · | – | –
Cc1ccc(-c2csc(NC(=O)c3cc([N+](=O)[O-])ccc3N3CCOCC3)n2)cc1 | 22.8 | – | – | 2579 | – | –
COc1cccc(Nc2nnc(SCC3CCCCO3)s2)c1 (stereo unspecified) | – | – | – | – | 2017 | –
Cc1ccc(C)c(-n2c(SCC(=O)NC(C(=O)O)C(C)C)nnc2-c2cccc(Cl)c2)c1 (stereo unspecified) | – | – | – | – | – | –
Cc1nc(SCC(=O)NC(C)c2ccccc2)c2oc3ccccc3c2n1 (stereo unspecified) | – | · | – | · | – | –
CCn1c(=O)c(=O)[nH]c2cc(C(=O)NC3CC3)ccc21 | – | – | – | – | – | –
COc1ccccc1Nc1nc(C)cc(=O)[nH]1 | – | · | – | · | – | –
COc1ccc(C2=NN(C(=O)CSc3cn(C)c4ccccc34)C(c3ccc(OC)cc3)C2)cc1 (stereo unspecified) | – | · | – | · | 9469 | –
Cc1[nH]c2ccccc2c1/C=N/Nc1nncn1N | – | – | – | – | – | –
Cc1cccc(N2CCN(C(=O)c3cc(C)oc3C)CC2C)c1 (stereo unspecified) | – | 2332 | – | – | – | –
COc1ccc(C2C(C(C)=O)=C(O)C(=O)N2c2nc3ccccc3s2)cc1OC (stereo unspecified) | – | – | – | 2067 | – | –
S=C(c1ccc(-c2cccc(Cl)c2)o1)N1CCCCC1 | – | 2350 | – | – | – | –
COc1ccccc1OC(C)C(=O)Nc1nc(-c2ccc(S(=O)(=O)N3CCOCC3)cc2)cs1 (stereo unspecified) | – | · | – | · | 2207 | –

Screening data from PubChem BioAssay.
